# Assays:
# Test in all cases: DAPPL (digital affinity profiling via proximity ligation, sequencing); 10 mM Tris-HCl pH 7.5, 50 mM NaCl, 1 mM DTT, 4% glycerol, room temperature, 30 min; GST-TFs on glutathione beads, 16-mer random dsDNA library, 0.1% formaldehyde crosslink after washing; high values mean tight binding
# FEV = target: T1, FEV (Homo sapiens, UniProt Q99581 1-238); conditions: protein: recombinant; tags: N-terminal GST; dsDNA, one strand shown
# T1 sequence: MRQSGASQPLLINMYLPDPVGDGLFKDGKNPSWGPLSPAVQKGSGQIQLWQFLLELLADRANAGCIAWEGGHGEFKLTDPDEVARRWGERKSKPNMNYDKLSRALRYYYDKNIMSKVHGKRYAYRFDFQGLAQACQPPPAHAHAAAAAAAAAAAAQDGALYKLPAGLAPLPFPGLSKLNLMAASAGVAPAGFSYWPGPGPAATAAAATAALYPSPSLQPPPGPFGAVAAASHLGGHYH
# Procedure, shortened: (§1)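 Human transcription factors were made in yeast as GST fusions, captured on glutathione beads and barcoded with DNA. With a tag-only sample included, the pool was incubated with 200 nmole of a random double-stranded 16-mer DNA library in Tris/NaCl/DTT/glycerol buffer at room temperature for 30 min, then crosslinked with 0.1% formaldehyde after washing, ligated by proximity, amplified and sequenced. For binding signal, each hexamer's read frequency for a factor is divided by its frequency for the tag-only sample.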
# ETV5 = ETV5 (Homo sapiens, UniProt P41161 1-510); conditions: protein: recombinant; tags: N-terminal GST; dsDNA, one strand shown
# Chain of ETV5 (P41161 whole entry): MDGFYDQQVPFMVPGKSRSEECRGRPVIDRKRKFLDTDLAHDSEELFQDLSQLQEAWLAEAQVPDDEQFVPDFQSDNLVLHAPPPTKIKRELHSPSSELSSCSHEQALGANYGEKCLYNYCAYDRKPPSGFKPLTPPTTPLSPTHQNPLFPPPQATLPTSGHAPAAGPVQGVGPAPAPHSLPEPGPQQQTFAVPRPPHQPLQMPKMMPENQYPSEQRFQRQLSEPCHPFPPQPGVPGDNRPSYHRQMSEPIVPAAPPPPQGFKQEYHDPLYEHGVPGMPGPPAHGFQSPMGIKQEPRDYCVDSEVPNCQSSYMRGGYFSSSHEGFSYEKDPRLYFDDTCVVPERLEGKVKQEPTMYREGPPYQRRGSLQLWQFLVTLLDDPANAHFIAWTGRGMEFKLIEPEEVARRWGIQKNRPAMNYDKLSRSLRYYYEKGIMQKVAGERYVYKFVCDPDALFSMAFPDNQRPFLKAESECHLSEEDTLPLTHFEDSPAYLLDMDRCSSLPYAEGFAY
# Procedure, shortened: as §1
# HSF1 = HSF1 (Homo sapiens, UniProt Q00613 1-529); conditions: protein: recombinant; tags: N-terminal GST; chain copies: 3; dsDNA, one strand shown
# Chain of HSF1 (Q00613 whole entry): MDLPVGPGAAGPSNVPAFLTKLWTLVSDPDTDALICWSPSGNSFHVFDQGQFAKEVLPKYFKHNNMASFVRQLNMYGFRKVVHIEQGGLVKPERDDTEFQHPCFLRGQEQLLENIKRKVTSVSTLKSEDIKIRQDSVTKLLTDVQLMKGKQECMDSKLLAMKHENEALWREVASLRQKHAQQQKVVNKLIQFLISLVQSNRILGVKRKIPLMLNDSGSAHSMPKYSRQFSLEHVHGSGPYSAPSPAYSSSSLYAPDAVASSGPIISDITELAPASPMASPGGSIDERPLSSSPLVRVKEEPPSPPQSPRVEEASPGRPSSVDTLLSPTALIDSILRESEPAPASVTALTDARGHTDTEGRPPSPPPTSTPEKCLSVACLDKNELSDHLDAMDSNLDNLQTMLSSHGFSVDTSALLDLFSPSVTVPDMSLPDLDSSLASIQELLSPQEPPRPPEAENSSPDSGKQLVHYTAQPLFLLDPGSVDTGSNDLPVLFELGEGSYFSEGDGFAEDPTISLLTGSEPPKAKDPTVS
# Procedure, shortened: as §1
# SPIC = target: T2, SPIC (Homo sapiens, UniProt Q8N5J4 1-248); conditions: protein: recombinant; tags: N-terminal GST; dsDNA, one strand shown
# T2 sequence: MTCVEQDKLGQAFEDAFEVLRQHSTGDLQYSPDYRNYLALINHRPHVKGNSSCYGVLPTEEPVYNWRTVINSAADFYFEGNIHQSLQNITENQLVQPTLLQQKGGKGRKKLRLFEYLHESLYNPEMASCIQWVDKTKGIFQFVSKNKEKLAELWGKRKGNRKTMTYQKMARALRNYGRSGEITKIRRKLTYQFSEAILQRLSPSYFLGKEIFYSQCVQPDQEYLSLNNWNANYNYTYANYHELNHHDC
# Procedure, shortened: as §1
# ELF4 = ELF4 (Homo sapiens, UniProt Q99607 1-663); conditions: protein: recombinant; tags: N-terminal GST; dsDNA, one strand shown
# Chain of ELF4 (Q99607 whole entry): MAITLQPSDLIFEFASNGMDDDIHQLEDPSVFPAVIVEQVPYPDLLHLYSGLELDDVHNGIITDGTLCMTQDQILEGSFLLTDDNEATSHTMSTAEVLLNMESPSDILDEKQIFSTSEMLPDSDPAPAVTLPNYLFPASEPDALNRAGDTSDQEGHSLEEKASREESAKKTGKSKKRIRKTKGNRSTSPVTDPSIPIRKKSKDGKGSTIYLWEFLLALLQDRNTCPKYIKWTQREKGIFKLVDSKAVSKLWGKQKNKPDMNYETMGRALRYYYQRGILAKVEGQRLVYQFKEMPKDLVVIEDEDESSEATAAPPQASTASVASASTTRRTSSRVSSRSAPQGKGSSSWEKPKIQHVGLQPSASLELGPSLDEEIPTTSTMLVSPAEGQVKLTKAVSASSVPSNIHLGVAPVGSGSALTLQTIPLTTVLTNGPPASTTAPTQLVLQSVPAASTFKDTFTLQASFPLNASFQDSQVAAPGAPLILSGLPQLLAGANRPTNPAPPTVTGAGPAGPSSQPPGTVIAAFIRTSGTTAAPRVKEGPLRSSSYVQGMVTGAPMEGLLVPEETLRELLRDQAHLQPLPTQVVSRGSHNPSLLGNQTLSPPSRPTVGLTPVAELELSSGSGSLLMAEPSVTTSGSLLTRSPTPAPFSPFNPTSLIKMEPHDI
# Procedure, shortened: as §1
# ELK4 = target: T3, ELK4 (Homo sapiens, UniProt P28324-2 1-405); conditions: protein: recombinant; tags: N-terminal GST; dsDNA, one strand shown
# T3 sequence: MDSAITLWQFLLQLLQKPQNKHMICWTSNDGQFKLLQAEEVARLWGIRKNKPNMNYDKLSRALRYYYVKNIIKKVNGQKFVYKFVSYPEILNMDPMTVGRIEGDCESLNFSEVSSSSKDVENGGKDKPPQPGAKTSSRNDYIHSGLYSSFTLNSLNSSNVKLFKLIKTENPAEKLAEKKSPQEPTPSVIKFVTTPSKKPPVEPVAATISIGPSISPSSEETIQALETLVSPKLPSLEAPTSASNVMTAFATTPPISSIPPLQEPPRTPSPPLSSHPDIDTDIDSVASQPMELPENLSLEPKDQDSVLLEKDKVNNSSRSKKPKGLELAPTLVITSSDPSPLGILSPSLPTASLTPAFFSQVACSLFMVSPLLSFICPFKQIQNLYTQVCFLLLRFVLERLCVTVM
# Procedure, shortened: as §1
# ETV2 = target: T4, ETV2 (Homo sapiens, UniProt O00321 1-342); conditions: protein: recombinant; tags: N-terminal GST; dsDNA, one strand shown
# T4 sequence: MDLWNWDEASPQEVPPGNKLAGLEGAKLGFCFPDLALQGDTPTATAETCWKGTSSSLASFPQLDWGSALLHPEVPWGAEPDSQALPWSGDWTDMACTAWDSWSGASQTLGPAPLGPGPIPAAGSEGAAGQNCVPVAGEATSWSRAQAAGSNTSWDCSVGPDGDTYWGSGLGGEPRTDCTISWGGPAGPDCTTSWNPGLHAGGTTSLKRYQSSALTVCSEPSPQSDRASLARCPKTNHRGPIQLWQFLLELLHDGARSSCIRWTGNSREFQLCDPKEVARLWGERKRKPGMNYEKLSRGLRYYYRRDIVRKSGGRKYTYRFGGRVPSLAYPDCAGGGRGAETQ
# Procedure, shortened: as §1
# ELF3 = target: T5, ELF3 (Homo sapiens, UniProt P78545 1-371); conditions: protein: recombinant; tags: N-terminal GST; dsDNA, one strand shown
# T5 sequence: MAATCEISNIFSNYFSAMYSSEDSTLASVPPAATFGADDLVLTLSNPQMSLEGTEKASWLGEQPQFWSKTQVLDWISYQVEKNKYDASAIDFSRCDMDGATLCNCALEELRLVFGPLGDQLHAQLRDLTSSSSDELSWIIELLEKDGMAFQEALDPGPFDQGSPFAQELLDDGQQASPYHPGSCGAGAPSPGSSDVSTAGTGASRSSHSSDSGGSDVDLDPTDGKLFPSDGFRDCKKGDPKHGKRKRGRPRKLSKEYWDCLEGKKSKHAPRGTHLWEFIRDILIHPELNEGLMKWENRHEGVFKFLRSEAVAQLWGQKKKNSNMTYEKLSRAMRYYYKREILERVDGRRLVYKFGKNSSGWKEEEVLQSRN
# Procedure, shortened: as §1
# CRX = CRX (Homo sapiens, UniProt O43186 1-299); conditions: protein: recombinant; tags: N-terminal GST; dsDNA, one strand shown
# Chain of CRX (O43186 whole entry): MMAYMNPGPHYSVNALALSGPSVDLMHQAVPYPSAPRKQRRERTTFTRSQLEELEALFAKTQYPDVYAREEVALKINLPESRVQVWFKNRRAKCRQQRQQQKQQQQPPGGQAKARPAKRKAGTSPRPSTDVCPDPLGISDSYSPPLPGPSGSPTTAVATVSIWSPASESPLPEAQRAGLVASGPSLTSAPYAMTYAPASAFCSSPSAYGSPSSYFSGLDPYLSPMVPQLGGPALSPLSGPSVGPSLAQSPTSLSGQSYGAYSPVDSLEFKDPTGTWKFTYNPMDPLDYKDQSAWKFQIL
# Procedure, shortened: as §1
# ETV1 = ETV1 (Homo sapiens, UniProt P50549 1-477); conditions: protein: recombinant; tags: N-terminal GST; dsDNA, one strand shown
# Chain of ETV1 (P50549 whole entry): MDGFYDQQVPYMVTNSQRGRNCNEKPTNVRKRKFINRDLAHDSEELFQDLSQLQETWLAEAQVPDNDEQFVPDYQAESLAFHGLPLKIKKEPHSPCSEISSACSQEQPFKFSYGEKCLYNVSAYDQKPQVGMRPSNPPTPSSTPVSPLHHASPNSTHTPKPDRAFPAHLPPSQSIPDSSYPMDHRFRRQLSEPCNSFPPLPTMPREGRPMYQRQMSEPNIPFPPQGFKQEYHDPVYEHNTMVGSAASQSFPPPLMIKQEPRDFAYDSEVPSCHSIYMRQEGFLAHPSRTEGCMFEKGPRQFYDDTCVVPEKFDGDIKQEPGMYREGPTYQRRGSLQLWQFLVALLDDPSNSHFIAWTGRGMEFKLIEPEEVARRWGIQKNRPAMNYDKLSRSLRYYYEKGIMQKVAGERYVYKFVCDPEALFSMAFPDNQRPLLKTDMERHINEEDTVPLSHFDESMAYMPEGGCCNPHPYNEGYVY
# Procedure, shortened: as §1
# ERF = target: T6, ERF (Homo sapiens, UniProt P50548 1-548); conditions: protein: recombinant; tags: N-terminal GST; dsDNA, one strand shown
# T6 sequence: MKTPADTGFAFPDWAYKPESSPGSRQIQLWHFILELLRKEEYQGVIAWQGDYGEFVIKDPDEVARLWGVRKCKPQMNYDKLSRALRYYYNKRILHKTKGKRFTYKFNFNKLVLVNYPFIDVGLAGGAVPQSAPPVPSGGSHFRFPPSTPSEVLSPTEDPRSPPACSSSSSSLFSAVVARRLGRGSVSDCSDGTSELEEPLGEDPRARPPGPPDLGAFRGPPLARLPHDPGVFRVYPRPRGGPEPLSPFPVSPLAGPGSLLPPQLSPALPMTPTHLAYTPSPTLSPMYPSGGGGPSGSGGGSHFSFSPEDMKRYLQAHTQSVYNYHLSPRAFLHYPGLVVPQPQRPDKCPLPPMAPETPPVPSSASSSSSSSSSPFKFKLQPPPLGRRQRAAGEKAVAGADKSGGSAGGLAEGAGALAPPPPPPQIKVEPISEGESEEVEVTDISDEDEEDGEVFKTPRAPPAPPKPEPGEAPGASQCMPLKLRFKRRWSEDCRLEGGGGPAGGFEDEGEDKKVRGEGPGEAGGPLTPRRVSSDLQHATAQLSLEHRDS
# Procedure, shortened: as §1
# ETV3L = target: T7, ETV3L (Homo sapiens, UniProt Q6ZN32 1-361); conditions: protein: recombinant; tags: N-terminal GST; dsDNA, one strand shown
# T7 sequence: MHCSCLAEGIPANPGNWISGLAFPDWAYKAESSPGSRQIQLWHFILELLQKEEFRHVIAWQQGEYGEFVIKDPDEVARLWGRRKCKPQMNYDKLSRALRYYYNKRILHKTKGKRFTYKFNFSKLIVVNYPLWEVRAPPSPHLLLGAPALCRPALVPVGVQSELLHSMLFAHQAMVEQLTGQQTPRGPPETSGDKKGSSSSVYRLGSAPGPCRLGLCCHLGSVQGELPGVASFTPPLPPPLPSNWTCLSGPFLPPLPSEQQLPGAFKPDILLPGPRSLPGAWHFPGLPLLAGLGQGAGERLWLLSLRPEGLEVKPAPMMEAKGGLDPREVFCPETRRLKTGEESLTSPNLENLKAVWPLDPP
# Procedure, shortened: as §1
# ETS2 = target: T8, ETS2 (Homo sapiens, UniProt P15036 1-469); conditions: protein: recombinant; tags: N-terminal GST; dsDNA, one strand shown
# T8 sequence: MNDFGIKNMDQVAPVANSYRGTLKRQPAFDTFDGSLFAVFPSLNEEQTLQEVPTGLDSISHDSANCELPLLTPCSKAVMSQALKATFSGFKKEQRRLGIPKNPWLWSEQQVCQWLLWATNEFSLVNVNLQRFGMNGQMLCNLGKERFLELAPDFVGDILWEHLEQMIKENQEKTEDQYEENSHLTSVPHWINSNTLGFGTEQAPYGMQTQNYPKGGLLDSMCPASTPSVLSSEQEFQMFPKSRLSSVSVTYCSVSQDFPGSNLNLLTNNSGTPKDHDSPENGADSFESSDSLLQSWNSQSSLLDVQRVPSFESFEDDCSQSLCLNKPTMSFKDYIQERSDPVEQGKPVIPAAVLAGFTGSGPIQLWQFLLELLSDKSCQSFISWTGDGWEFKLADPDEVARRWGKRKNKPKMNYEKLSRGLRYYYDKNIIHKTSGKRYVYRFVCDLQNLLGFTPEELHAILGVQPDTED
# Procedure, shortened: as §1
# SPDEF = target: T9, SPDEF (Homo sapiens, UniProt O95238 1-335); conditions: protein: recombinant; tags: N-terminal GST; dsDNA, one strand shown
# T9 sequence: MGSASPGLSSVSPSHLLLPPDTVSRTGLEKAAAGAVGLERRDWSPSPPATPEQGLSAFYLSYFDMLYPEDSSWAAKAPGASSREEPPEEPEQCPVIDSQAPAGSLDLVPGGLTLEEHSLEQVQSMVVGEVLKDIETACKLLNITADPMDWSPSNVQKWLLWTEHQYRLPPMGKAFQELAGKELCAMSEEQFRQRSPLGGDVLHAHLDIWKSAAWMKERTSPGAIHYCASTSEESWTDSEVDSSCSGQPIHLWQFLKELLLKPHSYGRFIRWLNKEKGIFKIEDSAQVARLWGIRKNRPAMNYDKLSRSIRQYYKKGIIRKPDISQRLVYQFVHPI
# Procedure, shortened: as §1
# ETV7 = target: T10, ETV7 (Homo sapiens, UniProt Q9Y603 1-341); conditions: protein: recombinant; tags: N-terminal GST; dsDNA, one strand shown
# T10 sequence: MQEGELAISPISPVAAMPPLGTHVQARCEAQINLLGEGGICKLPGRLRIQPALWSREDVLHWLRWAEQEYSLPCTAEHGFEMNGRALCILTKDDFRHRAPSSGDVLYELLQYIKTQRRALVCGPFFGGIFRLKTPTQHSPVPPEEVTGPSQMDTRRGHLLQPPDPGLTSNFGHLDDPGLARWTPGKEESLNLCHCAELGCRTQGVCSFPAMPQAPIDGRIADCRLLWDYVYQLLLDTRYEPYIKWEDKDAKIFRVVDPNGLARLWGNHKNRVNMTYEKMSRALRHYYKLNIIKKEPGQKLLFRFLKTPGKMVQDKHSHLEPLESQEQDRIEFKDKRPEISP
# Procedure, shortened: as §1
# ELF5 = target: T11, ELF5 (Homo sapiens, UniProt Q9UKW6-2 1-255); conditions: protein: recombinant; tags: N-terminal GST; dsDNA, one strand shown
# T11 sequence: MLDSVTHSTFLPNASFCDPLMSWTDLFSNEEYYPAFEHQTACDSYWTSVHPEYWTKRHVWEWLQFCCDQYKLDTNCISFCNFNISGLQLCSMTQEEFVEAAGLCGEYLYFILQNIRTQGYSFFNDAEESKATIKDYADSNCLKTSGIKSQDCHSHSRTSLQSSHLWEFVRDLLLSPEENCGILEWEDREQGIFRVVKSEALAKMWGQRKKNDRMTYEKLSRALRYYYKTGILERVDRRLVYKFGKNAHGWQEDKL
# Procedure, shortened: as §1
# ETV3 = target: T12, ETV3 (Homo sapiens, UniProt P41162-2 1-143); conditions: protein: recombinant; tags: N-terminal GST; dsDNA, one strand shown
# T12 sequence: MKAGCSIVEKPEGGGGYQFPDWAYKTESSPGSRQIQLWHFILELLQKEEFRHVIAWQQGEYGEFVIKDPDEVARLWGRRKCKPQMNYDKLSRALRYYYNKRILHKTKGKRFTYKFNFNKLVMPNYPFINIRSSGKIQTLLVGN
# Procedure, shortened: as §1
# ETV6 = ETV6 (Homo sapiens, UniProt P41212 1-452); conditions: protein: recombinant; tags: N-terminal GST; dsDNA, one strand shown
# Chain of ETV6 (P41212 whole entry): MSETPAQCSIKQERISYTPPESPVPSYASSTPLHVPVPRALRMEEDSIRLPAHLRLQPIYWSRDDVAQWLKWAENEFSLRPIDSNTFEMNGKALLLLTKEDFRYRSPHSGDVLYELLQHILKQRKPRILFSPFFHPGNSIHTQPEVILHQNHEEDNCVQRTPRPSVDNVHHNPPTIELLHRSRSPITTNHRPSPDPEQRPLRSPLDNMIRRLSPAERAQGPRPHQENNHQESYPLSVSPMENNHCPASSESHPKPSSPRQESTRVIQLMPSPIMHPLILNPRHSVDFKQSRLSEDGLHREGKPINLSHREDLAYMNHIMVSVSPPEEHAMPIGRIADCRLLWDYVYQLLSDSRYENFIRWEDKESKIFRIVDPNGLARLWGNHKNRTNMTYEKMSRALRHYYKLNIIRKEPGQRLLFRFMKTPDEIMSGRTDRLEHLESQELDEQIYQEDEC
# Procedure, shortened: as §1
sequence,measurement,setting,value
CCTACT,binding signal,FEV,"1.62 fold enrichment (6-mer frequency, TF over GST control)"
same,binding signal,ETV5,"1.57 fold enrichment (6-mer frequency, TF over GST control)"
same,binding signal,HSF1,"1.48 fold enrichment (6-mer frequency, TF over GST control)"
same,binding signal,SPIC,"1.64 fold enrichment (6-mer frequency, TF over GST control)"
same,binding signal,ELF4,"1.7 fold enrichment (6-mer frequency, TF over GST control)"
same,binding signal,ELK4,"1.76 fold enrichment (6-mer frequency, TF over GST control)"
same,binding signal,ETV2,"1.61 fold enrichment (6-mer frequency, TF over GST control)"
same,binding signal,ELF3,"1.41 fold enrichment (6-mer frequency, TF over GST control)"
same,binding signal,CRX,"1.61 fold enrichment (6-mer frequency, TF over GST control)"
same,binding signal,ETV1,"1.49 fold enrichment (6-mer frequency, TF over GST control)"
same,binding signal,ERF,"1.7 fold enrichment (6-mer frequency, TF over GST control)"
same,binding signal,ETV3L,"1.53 fold enrichment (6-mer frequency, TF over GST control)"
same,binding signal,ETS2,"1.7 fold enrichment (6-mer frequency, TF over GST control)"
same,binding signal,SPDEF,"1.49 fold enrichment (6-mer frequency, TF over GST control)"
same,binding signal,ETV7,"1.35 fold enrichment (6-mer frequency, TF over GST control)"
same,binding signal,ELF5,"1.82 fold enrichment (6-mer frequency, TF over GST control)"
same,binding signal,ETV3,"1.77 fold enrichment (6-mer frequency, TF over GST control)"
same,binding signal,ETV6,"1.73 fold enrichment (6-mer frequency, TF over GST control)"
